# Where “and” joins values, the source holds several entries; their conditions need not be identical. Identical values can stand only once. Values without a mark were called inactive. Inconclusive results are not listed. A call without a number means that no potency is given here. Calls of active or inactive are those of the source. Calls come from the whole dose curve.
# Test: G protein-coupled receptor (GPCR) small molecule agonists, calcium flux assay: HEK293 wild type cell line counter screen (AID 1920065)
# Settings: HEK293 WT calcium flux, fluorescence, agonist mode; series mostly up to 57.6 µM; activation: at the top concentration
# Procedure, shortened: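 Calcium flux counter screen: compound added in agonist mode at 15 concentrations in triplicate to dye-loaded parental HEK293 cells. Fluorescence (480/540) read kinetically for 3 min; ATP served as positive control.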
SMILES,Potency,activation [%]
CC(C)c1ccc(OP(=O)(Oc2ccc(C(C)C)cc2)Oc2ccc(C(C)C)cc2)cc1,inactive,–
Clc1cccc(Cl)c1,inactive,–
ClC(Cl)c1ccccc1,inactive,–
O=P(OCC(Br)CBr)(OCC(Br)CBr)OCC(Br)CBr (centres undefined),inactive,–
Clc1cccc(C(Cl)(Cl)Cl)n1,inactive,–
COP(=O)(NC(C)=O)SC (centres undefined),inactive,–
CC(C)N1C(=O)c2ccccc2NS1(=O)=O,inactive,–
CCCCn1cc[n+](C)c1,inactive,–
COP(=O)(OC)OC,–,-0.0211
CCOP(=S)(OCC)Oc1nc(Cl)c(Cl)cc1Cl,inactive,–
CCN(CC)C(=O)/C(Cl)=C(\C)OP(=O)(OC)OC,inactive,–
CCCCCCCCCCCCCCCl,–,0.804
O=C(NC(=O)c1ccccc1Cl)Nc1ccc(OC(F)(F)F)cc1,–,-0.0381
c1ccc(C2CO2)cc1 (centres undefined),inactive,–
ClCCOCCCl,inactive,–
Oc1cccc2cccnc12,inactive,–
CN=C=O,–,0.272
CC(O)CCO (centres undefined),inactive,–
CCCCON=O,–,-0.811

SMILES,Potency,activation [%]
CCOP(=S)(OCC)Oc1ccc([N+](=O)[O-])cc1,inactive,–
C=CC(Cl)CCl (centres undefined),inactive,–
CN(CCCC(=O)c1cccnc1)N=O,–,-0.0751
Nc1ccc(Cl)cc1N,inactive,–
CN(C)c1ccc(N=O)cc1,inactive,–
Cc1ccc(N)c(C)c1,inactive,–
N#CCCCCC#N,inactive,–
C[C@H]1O[C@H](OC2[C@@H](O)[C@@H](O)C(O)[C@H](O)[C@H]2O)[C@@H](N)C[C@@H]1N=C(N)C(=O)O (some centres undefined),–,0.0664
CCC(C)c1ccc(O)cc1 (centres undefined),inactive,–
CCCCC(CC)C(=O)Cl (centres undefined),inactive,–
O=C(CCl)c1ccc(Cl)cc1Cl,inactive,–
O=c1[nH]c2ccccc2n1C1CCN(CCCC(c2ccc(F)cc2)c2ccc(F)cc2)CC1,inactive,–
O=P(Oc1ccccc1)(Oc1ccccc1)Oc1ccccc1,inactive,–
CCCCCCCCCCCCn1cc[n+](C)c1,inactive,–
Cc1[nH]c(=O)n(C(C)(C)C)c(=O)c1Cl,inactive,–
CCCCCC[n+]1ccccc1,inactive,–
NN=C(N)N,inactive,–
O=c1[nH]c2ccccc2c(=O)o1,inactive,–
CC(C)CCCCCCOC(=O)c1ccccc1C(=O)OCCCCCCC(C)C,inactive,–

# Test: p53 small molecule agonists, cell-based qHTS assay with human liver microsomes (AID 1963577); note: potency is the fitted concentration of half-maximal effect;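 for activation: p53 response element beta-lactamase reporter cells with liver microsomes plus NADPH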
# Settings: HCT-116 p53RE-bla with human liver microsomes, ratio, 16 h; series mostly up to 66 µM; activation: at the top concentration
# Procedure, shortened: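 16 h, 37 C exposure of p53RE-bla cells to compounds with human liver microsomes and NADPH (0.5 mg/mL final each); detection via LiveBLAzer mixture, 2 h dark at room temperature.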
SMILES,Potency,activation [%]
CC(C)N1C(=O)c2ccccc2NS1(=O)=O,inactive,–
COP(=O)(OC)OC,inactive,–
CCOP(=S)(OCC)Oc1nc(Cl)c(Cl)cc1Cl,–,0.207
CCN(CC)C(=O)/C(Cl)=C(\C)OP(=O)(OC)OC,1.86 µM (active) and 9.13 µM (active),–
CCCCCCCCCCCCCCCl,–,-2.52
O=C(NC(=O)c1ccccc1Cl)Nc1ccc(OC(F)(F)F)cc1,–,-0.263
c1ccc(C2CO2)cc1 (centres undefined),inactive,–
ClCCOCCCl,inactive,–
CN=C=O,–,-0.863
CC(O)CCO (centres undefined),inactive,–
CCCCON=O,–,-1.42
CN(CCCC(=O)c1cccnc1)N=O,–,-0.77
CN(C)c1ccc(N=O)cc1,inactive,–
N#CCCCCC#N,inactive,–
C[C@H]1O[C@H](OC2[C@@H](O)[C@@H](O)C(O)[C@H](O)[C@H]2O)[C@@H](N)C[C@@H]1N=C(N)C(=O)O (some centres undefined),–,11
CCC(C)c1ccc(O)cc1 (centres undefined),inactive,–
O=c1[nH]c2ccccc2n1C1CCN(CCCC(c2ccc(F)cc2)c2ccc(F)cc2)CC1,inactive,–
O=P(Oc1ccccc1)(Oc1ccccc1)Oc1ccccc1,–,5.31
Nc1cccc2ccccc12,inactive,–
O=c1[nH]c2ccccc2c(=O)o1,inactive,–
CC(C)CCCCCCOC(=O)c1ccccc1C(=O)OCCCCCCC(C)C,inactive,–
